This passage reports inhibition results from ChEMBL document CHEMBL1961873, “Compounds: GSK PKIS; Assays: Nanosyn kinase panel” (2012).

In experiment [1] the target is Serine/threonine-protein kinase pim-2 (Homo sapiens) (UniProt Q9P1W9). Particulars: at 1 µM.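 Also: each value is a mean of the inhibition measurements against the kinase.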
Experiment [2] addresses Serine/threonine-protein kinase pim-3 (Homo sapiens) (UniProt Q86V86). Particulars: at 0.1 µM.
Experiment [3] has the same target. As to conditions: at 1 µM.
In experiment [4] the target is T1, MAP kinase-activated protein kinase 5 (Homo sapiens) (UniProt Q8IW41).
T1 sequence (whole entry): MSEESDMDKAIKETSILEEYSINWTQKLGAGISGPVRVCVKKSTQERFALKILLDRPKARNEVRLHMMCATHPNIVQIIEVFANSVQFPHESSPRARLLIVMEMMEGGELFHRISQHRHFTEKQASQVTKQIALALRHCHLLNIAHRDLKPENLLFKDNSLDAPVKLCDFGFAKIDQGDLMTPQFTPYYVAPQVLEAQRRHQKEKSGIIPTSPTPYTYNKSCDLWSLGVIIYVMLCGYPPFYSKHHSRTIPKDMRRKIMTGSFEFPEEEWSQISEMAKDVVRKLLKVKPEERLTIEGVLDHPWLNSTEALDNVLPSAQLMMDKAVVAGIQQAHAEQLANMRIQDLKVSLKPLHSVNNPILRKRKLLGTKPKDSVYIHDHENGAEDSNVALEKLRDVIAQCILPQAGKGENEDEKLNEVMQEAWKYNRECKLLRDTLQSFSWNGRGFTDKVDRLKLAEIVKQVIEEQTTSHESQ
As to conditions: at 0.1 µM.

Experiment [5] has as its target T1, MAP kinase-activated protein kinase 5 (Homo sapiens). As to conditions: at 1 µM.
The target in experiment [6] is Serine/threonine-protein kinase SIK1 (Homo sapiens) (UniProt P57059). As to conditions: at 0.1 µM.
Chain of Serine/threonine-protein kinase SIK1 (Homo sapiens) (P57059 whole entry): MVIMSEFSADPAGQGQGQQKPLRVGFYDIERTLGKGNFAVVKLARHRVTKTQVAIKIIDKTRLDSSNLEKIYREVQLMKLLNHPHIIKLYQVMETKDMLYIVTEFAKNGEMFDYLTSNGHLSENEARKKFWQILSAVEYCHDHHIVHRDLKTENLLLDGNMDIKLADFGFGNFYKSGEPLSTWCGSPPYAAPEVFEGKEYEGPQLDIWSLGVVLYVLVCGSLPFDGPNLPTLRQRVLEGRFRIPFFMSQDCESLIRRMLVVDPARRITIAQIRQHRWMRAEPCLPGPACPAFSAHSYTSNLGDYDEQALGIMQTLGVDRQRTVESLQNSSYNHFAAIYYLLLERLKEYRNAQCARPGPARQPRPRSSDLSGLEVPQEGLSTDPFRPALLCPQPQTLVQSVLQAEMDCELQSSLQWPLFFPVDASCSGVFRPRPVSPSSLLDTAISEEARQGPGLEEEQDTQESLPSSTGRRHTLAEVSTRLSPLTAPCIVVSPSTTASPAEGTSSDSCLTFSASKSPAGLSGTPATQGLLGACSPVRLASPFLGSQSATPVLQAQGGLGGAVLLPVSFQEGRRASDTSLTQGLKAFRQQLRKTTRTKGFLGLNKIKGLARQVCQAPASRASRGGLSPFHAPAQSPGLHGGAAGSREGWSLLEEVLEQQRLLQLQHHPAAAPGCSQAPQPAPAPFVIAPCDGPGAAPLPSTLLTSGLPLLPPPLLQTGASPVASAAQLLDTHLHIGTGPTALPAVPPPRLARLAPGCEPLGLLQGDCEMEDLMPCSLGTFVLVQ
Experiment [7] shares this target. As to conditions: at 1 µM.
Experiment [8] concerns the target Serine/threonine-protein kinase SIK2 (Homo sapiens) (UniProt Q9H0K1). As to conditions: at 0.1 µM.
The target is the same in experiment [9]. Particulars: at 1 µM.
For experiment [10], the target named is T2, Serine/threonine-protein kinase TBK1 (Homo sapiens) (UniProt Q9UHD2).
T2 sequence (whole entry): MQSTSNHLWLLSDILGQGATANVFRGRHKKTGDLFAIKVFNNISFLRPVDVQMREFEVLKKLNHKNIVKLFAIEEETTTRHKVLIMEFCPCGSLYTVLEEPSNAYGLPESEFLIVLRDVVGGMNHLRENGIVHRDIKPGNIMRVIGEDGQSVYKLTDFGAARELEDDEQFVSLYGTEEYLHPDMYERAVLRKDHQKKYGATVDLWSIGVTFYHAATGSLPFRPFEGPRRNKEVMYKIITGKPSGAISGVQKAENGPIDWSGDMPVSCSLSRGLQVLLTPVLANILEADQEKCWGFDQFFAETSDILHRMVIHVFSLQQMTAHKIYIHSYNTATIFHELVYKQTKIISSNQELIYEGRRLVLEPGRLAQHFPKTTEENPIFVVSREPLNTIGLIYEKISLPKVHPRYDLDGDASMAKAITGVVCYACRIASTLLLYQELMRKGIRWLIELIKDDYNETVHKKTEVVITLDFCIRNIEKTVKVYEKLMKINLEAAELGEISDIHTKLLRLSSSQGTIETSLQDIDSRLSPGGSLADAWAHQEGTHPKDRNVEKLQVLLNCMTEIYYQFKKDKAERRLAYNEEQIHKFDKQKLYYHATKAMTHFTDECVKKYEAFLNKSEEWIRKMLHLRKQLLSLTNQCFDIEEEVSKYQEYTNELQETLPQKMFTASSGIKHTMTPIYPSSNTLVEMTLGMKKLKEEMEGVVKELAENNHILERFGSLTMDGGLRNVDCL
As to conditions: at 0.1 µM.

For experiment [11], the target named is T2, Serine/threonine-protein kinase TBK1 (Homo sapiens). As to conditions: at 1 µM.
For experiment [12], the target named is T3, Testis-specific serine/threonine-protein kinase 1 (Homo sapiens) (UniProt Q9BXA7).
T3 sequence (whole entry): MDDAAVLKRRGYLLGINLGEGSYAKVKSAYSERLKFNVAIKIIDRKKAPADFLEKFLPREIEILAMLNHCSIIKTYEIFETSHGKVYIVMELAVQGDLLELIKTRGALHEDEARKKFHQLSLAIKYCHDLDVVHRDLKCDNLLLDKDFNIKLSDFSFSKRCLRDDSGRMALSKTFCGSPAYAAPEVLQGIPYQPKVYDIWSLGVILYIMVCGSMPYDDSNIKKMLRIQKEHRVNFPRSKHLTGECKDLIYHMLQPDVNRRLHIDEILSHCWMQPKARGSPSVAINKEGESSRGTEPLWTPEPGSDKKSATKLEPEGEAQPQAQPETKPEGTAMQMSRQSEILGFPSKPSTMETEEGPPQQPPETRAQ
As to conditions: at 0.1 µM.

Experiment [13] addresses T3, Testis-specific serine/threonine-protein kinase 1 (Homo sapiens). As to conditions: at 1 µM.
Experiment [14] addresses T4, Testis-specific serine/threonine-protein kinase 2 (Homo sapiens) (UniProt Q96PF2).
T4 sequence (whole entry): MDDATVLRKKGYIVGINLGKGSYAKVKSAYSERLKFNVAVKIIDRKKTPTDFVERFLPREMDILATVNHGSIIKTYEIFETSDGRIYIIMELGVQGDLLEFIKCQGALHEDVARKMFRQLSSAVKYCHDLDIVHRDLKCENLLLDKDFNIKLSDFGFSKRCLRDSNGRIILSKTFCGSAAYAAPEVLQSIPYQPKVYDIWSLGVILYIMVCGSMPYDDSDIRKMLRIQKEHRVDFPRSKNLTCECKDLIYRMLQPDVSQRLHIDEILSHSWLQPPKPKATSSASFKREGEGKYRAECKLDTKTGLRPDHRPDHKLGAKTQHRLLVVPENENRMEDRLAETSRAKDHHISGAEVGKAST
As to conditions: at 0.1 µM.

Experiment [15] has as its target T4, Testis-specific serine/threonine-protein kinase 2 (Homo sapiens). Particulars: at 1 µM.
Experiment [16] concerns the target Casein kinase I isoform alpha (Homo sapiens) (UniProt P48729). As to conditions: at 0.1 µM.
The target is the same in experiment [17]. Particulars: at 1 µM.
The target of experiment [18] is Casein kinase I isoform gamma-1 (Homo sapiens) (UniProt Q9HCP0). Particulars: at 0.1 µM.
Chain of Casein kinase I isoform gamma-1 (Homo sapiens) (Q9HCP0 whole entry, looked up, canonical isoform): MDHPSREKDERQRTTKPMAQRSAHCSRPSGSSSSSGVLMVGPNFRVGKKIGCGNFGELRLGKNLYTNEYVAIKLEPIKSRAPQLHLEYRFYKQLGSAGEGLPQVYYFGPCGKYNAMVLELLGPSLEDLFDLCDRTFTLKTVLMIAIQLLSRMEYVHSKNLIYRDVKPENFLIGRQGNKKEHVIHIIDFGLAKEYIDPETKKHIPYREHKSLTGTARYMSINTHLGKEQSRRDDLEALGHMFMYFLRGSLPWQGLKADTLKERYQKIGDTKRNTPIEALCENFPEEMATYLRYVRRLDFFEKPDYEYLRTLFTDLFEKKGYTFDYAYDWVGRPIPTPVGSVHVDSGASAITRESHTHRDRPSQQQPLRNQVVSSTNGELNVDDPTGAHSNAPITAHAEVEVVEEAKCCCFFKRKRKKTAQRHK
The target is the same in experiment [19]. Particulars: at 1 µM.
In experiment [20] the target is Casein kinase I isoform gamma-2 (Homo sapiens) (UniProt P78368). Particulars: at 0.1 µM.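 Also: values are mean inhibition figures reported as part of the GSK PKIS dataset.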
Chain of Casein kinase I isoform gamma-2 (Homo sapiens) (P78368 whole entry, looked up, canonical isoform): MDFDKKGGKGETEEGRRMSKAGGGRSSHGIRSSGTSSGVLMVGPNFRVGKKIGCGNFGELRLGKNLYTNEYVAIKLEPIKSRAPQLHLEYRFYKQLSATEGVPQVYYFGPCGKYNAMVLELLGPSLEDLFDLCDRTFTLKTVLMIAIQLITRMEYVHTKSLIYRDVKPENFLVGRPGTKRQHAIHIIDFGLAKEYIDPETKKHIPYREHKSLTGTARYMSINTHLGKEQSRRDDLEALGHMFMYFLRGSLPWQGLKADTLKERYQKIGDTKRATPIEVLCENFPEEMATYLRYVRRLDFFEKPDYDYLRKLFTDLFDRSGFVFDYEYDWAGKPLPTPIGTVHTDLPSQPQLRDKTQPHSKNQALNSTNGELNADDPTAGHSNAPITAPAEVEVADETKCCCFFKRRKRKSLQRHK

Chain of Casein kinase I isoform alpha (Homo sapiens) (P48729 2-337 limits assumed): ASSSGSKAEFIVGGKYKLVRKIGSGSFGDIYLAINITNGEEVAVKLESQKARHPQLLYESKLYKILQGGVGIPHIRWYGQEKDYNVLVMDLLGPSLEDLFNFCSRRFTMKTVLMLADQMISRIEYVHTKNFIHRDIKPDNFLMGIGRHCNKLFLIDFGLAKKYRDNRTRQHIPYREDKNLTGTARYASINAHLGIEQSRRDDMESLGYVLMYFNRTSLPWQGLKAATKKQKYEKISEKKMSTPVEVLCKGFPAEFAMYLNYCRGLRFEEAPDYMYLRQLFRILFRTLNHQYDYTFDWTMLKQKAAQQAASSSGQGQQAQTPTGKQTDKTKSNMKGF
Chain of Serine/threonine-protein kinase pim-2 (Homo sapiens) (Q9P1W9 whole entry, looked up): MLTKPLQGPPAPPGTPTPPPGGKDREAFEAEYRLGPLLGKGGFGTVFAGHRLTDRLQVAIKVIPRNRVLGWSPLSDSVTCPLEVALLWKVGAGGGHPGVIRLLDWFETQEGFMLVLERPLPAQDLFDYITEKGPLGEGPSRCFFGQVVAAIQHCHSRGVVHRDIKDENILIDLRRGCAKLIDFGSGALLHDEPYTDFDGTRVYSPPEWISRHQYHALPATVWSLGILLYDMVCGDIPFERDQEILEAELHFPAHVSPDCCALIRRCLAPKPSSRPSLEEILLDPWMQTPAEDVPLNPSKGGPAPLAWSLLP
Chain of Serine/threonine-protein kinase SIK2 (Homo sapiens) (Q9H0K1 whole entry, looked up): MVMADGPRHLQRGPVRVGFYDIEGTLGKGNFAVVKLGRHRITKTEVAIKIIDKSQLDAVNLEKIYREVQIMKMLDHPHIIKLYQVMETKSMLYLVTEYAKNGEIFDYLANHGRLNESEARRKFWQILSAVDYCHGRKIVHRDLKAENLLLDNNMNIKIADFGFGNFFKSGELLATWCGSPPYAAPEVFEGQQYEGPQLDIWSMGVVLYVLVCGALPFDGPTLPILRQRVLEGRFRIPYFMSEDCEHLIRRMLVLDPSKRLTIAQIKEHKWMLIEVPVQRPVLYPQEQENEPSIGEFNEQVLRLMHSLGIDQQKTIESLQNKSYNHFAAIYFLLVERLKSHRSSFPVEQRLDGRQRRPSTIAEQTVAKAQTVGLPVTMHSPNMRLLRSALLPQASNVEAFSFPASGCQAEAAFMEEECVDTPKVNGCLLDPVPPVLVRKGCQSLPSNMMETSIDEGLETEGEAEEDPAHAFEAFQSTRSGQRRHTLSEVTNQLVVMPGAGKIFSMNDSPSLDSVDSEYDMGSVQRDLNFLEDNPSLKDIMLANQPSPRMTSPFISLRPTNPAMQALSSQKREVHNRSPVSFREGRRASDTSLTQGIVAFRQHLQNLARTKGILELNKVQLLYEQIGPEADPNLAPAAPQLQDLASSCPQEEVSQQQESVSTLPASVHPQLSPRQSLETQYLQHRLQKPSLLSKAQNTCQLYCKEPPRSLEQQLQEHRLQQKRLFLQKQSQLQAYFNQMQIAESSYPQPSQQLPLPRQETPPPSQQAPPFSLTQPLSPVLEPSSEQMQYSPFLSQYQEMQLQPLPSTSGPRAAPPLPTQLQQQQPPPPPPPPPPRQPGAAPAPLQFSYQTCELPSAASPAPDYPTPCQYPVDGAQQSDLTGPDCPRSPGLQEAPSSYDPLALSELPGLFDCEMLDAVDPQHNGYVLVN

In general, inhibition refers to the drop in the measured response relative to a control, in per cent. Take `NS(=O)(=O)c1ccc(NC=C2C(=O)Nc3ccc4ncsc4c32)cc1`: the inhibition in [1] was 5.46%; in experiment [2] it was 2.4%; in [3], 13.1%; in experiment [4], 2.33%; in experiment [5], 13.9%; in [6], 5.99%. In addition, the inhibition in [7] turned out to be 34.1%; in experiment [8] it was 9.07%; in experiment [9] it was 40.7%; in experiment [10], 13.4%; in experiment [11] it was 65.6%; in experiment [12] it was 8.91%. The inhibition in experiment [13] was 33.5%; in experiment [14], 2.62%; in experiment [15], 3.73%; in [16], 4.2%; in experiment [17], 22.3%; in experiment [18], 5.22%. Besides, the inhibition was 18.2% in [19] and 3.58% in experiment [20].
For the compound `CN(c1ccc(NC(=O)Nc2ccc(OC(F)(F)F)cc2)cc1)c1ccnc(Nc2cccc(S(N)(=O)=O)c2)n1`, the inhibition in [1] is 0.39%; in experiment [2], 0.72%; in [3], -1.83%; in [4], 0.88%; in experiment [5], -0.8%; in experiment [6], 3.04%. Further, the inhibition in experiment [7] was 7.29%; in experiment [8], 0.98%; in experiment [9] it was -0.49%; in experiment [10] it was 0.04%; in experiment [11] it was 9.01%; in experiment [12], 1.37%. Moreover, the inhibition was 2.44% in experiment [13]; 1.3% in experiment [14]; 1.3% in experiment [15]; 2.69% in experiment [16]; -0.75% in experiment [17]; 2.75% in experiment [18]. The inhibition worked out at 3.06% in experiment [19] and 2.32% in experiment [20].
`Nc1ccc(C#Cc2cncnc2Nc2ccc(OCc3cccc(F)c3)c(Cl)c2)cc1`: the inhibition is 0.51% in experiment [1]; -0.08% in [2]; 1.14% in experiment [3]; 1.7% in [4]; 0.75% in experiment [5]; 5.15% in experiment [6]. Also, the inhibition in experiment [7] was 2.18%; in experiment [8] it was -0.99%; in experiment [9] it was 5.08%; in experiment [10] it was 2.5%; in experiment [11], 3.55%; in experiment [12], 2.73%. Also, the inhibition in [13] came out at 2.62%; in experiment [14], 1.11%; in experiment [15], 0.95%; in experiment [16], 3.47%; in experiment [17], 2.49%; in [18], 2.52%. The inhibition was 2.66% in experiment [19] and 1.58% in experiment [20].
Regarding `COc1ccc2ncnc(Nc3ccc(OCc4ccccc4)cc3)c2c1`, the inhibition in [1] turned out to be 0.96%; in experiment [2], 0.32%; in experiment [3], 0.59%; in experiment [4], 0.99%; in [5], 1.13%; in experiment [6], 1.08%. The inhibition amounted to 5.56% in experiment [7]; 3.18% in experiment [8]; 3.43% in [9]; 1.67% in [10]; 1.27% in experiment [11]; 1.95% in [12]. Also, the inhibition in experiment [13] worked out at 3.16%; in experiment [14], 0.6%; in experiment [15], 2.34%; in experiment [16], 6.26%; in [17], 8.76%; in [18] it was 1.48%. Also, the inhibition in [19] came out at 2.76%; in [20] it was 1.66%.
For the compound `Nc1nccc(-c2c(-c3ccc(F)cc3)ncn2CCCN2CCOCC2)n1`, the inhibition in experiment [1] turned out to be 1.68%; in experiment [2], 2.11%; in experiment [3], 1.36%; in [4], 1.45%; in [5], 4.08%; in experiment [6], 2.84%. The inhibition in experiment [7] is 6.36%; in experiment [8] it was 7.84%; in [9], 11.6%; in experiment [10], 0.96%; in experiment [11] it was 4.85%; in experiment [12], 3.5%. Besides, the inhibition in experiment [13] is 3.45%; in experiment [14] it was 2.07%; in experiment [15], 2.83%; in experiment [16], 6.3%; in experiment [17] it was 27.3%; in [18], 3.45%. For the same compound, the inhibition came to 5.49% in experiment [19] and 2.84% in experiment [20].
Turning to `NC(=O)c1cccc(Nc2nccc(Nc3cccc(F)c3)n2)c1`, the inhibition in experiment [1] was 0.31%; in experiment [2], 0.13%; in experiment [3], 2%; in experiment [4], 0.33%; in experiment [5] it was -0.56%; in experiment [6], 9.14%. In addition, the inhibition in [7] was 37%; in experiment [8] it was 7.47%; in experiment [9], 25.1%; in experiment [10], 1.55%; in [11], 6.93%; in experiment [12], -0.18%. The inhibition in experiment [13] is 0.75%; in [14], 0.59%; in [15], -0.96%; in experiment [16], -0.75%; in [17], 1.32%; in [18] it was 0.88%. Moreover, the figures for the inhibition in experiment [19] and in experiment [20] were 1.67% and 0.97%, respectively.
